Consider 20 compounds from PubChem BioAssay (NCATS).

Unmarked numbers belong to inactive results. Inconclusive results are not listed. Active and inactive are the calls of the source. Calls follow the shape of the dose curve; as a rule, active = well fitted curve in the direction sought with a large enough effect; inconclusive = small, poorly fitted or top-dose-only effect, or another doubt; inactive = no such curve, though single readings can be large; an effect the other way counts as inactive or inconclusive.

In assay [1] the target is Cytochrome P450 3A4 (Homo sapiens) (UniProt P08684). Description: qHTS Assay for Inhibitors and Substrates of Cytochrome P450 3A4 (AID 884). Also: potency is read from the fitted curve at half-maximal effect; nearly all actives have a fitted effect of over 50% in size. Summed up:
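Luminescent readout of luciferin produced by CYP3A4 (20 nM) dealkylation of Luciferin-PPXE, 25 uM (its KM). NADPH-driven reaction ran 60 min at RT after 10 min compound preincubation; data scaled to 57 uM ketoconazole as 100% inhibition.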
(In general: qHTS replaces the single test concentration by a dilution series.)

The target is the same in assay [2]. Description: qHTS Assay for Activators of Cytochrome P450 3A4 (AID 885). Also: nearly all actives have a fitted effect of over 65% in size. Summed up: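 CYP3A4 activity: Luciferin-PPXE O-dealkylation, 25uM substrate, 200mM KPO4, RT throughout. Read-out is luciferase luminescence; higher values reflect activation.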

Chain of Cytochrome P450 3A4 (Homo sapiens) (P08684 whole entry, looked up): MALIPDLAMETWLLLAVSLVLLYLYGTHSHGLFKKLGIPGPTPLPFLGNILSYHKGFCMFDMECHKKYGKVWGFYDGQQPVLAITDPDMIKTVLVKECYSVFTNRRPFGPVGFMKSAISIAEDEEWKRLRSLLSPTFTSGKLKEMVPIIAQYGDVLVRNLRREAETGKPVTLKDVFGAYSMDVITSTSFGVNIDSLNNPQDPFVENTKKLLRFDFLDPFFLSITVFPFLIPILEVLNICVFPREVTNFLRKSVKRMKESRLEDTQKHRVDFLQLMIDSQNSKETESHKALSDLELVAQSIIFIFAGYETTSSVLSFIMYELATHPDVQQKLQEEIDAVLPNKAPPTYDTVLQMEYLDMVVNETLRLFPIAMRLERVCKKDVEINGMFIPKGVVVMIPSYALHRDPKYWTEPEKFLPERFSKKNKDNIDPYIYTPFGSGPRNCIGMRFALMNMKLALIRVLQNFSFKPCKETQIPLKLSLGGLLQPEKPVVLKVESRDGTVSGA

As to `c1ccc(C2[C@H]3CN(Cc4cccnc4)[C@H](c4ccccc4)C34CC2(c2cccnc2)C4)cc1` (stereo not given in full), the Potency in assay [1] was 1.58 µM (active). The Potency result in assay [2] is “inactive”.

Turning to `CCC1=C2CC[C@H]3C(=O)N(C)C(=O)[C@H]3[C@H]2[C@@]2(Cc3ccccc3)C(=NCC(=O)OC)OC(=O)N2C1=O`, the Potency in assay [1] is 10 µM (active). Besides, the Potency result in assay [2] was “inactive”.

In the case of `COC(=O)c1cccc(C23CC4(C2)[C@H](CN(CC2CCCCC2)[C@@H]4c2ccccc2)C3c2ccccc2)c1` (stereo not given in full), the Potency in assay [1] was 15.8 µM (active). Moreover, the Potency result in assay [2] is “inactive”.

On to `FC(F)(F)c1ccc(C2[C@H]3CN(CC4CCCCC4)[C@H](c4ccccc4)C34CC2(c2cccnc2)C4)cc1` (stereo not given in full), for which the Potency in assay [1] is 15.8 µM (active). Moreover, the Potency entry in assay [2] was “inactive”.

For the compound `CCC1=C(OC(=O)N(CC)CC)N2C(=O)OC(=NCC(=O)OC)[C@]2(C)[C@H]2C1=CC[C@H]1C(=O)NC(=O)[C@H]12`, the Potency in assay [1] is 12.6 µM (active). Besides, the Potency entry in assay [2] is “inactive”.

In the case of `CCC1=C(OC(=O)N(CC)CC)N2C(=O)OC(=NCC3CC3)[C@]2(C)[C@H]2C1=CC[C@H]1C(=O)N(CC)C(=O)[C@H]12`, in assay [1], the Potency is 3.98 µM (active). The Potency entry in assay [2] was “inactive”.

As to `CCC1=C(OC(=O)N(CC)CC)N2C(=O)OC(=NCC3CC3)[C@]2(C)[C@H]2C1=CC[C@H]1C(=O)NC(=O)[C@H]12`, the Potency in assay [1] is 10 µM (active). For the same compound, the Potency result in assay [2] was “inactive”.

In the case of `C/C(CCN1CCCc2nc(C)c(C)cc21)=N\OC[C@@H](O)COCc1ccco1`, in assay [1], the Potency was 3.98 µM (active). Further, the activity change, positive = activation in assay [2] is -77.3% [at 11.4 µM].

Regarding `CCC1=C(OC(=O)N(CC)CC)N2C(=O)OC(=NCCc3c[nH]c4ccccc34)[C@]2(Cc2ccccc2)[C@H]2C1=CC[C@H]1C(=O)N(c3ccccc3)C(=O)[C@H]12`, in assay [1], the Potency is 6.31 µM (active). Further, in assay [2], the Potency entry is “inactive”.

As to `CCCNC(=O)OC[C@@H]1O[C@H](CCO/N=C(\C)CCC(=O)OC[C@@H]2O[C@H](c3ccccc3)C=C[C@@H]2Oc2ccc(OC)cc2)C=C[C@@H]1Oc1ccc(OC)cc1`, in assay [1], the Potency was 5.01 µM (active). In assay [2], the activity change, positive = activation was -87% [at 11.4 µM].

Take `COc1ccc(O[C@H]2C=C[C@@H](c3ccccc3)O[C@@H]2CO/N=C\[C@@H](C)[C@H](OCc2ccccc2)C(C)C)cc1`: in assay [1], the Potency is 3.98 µM (active). Moreover, the activity change, positive = activation in assay [2] was -73.9% [at 11.4 µM].

As to `Cc1ccc2oc(=O)c3c4cc(O)c(O)cc4oc3c2c1`, the Potency in assay [1] was 20 µM (active). Moreover, the Potency result in assay [2] was “inactive”.

Turning to `C#CCCCO/N=C1/C[C@@H](O)[C@@H](O)[C@@H]2[C@H]3C(=O)N(c4ccc(F)cc4F)C(=O)[C@@H]3CC[C@H]12`, in assay [1], the Potency is 3.98 µM (active). In addition, the activity change, positive = activation in assay [2] was -60.2% [at 11.4 µM].

Consider `CCC1=C2CC[C@H]3C(=O)N(C)C(=O)[C@H]3[C@H]2[C@@]2(Cc3ccccc3)C(=NCC3CC3)OC(=O)N2C1=O`, for which the Potency in assay [1] is 5.01 µM (active). Further, the Potency entry in assay [2] was “inactive”.

Turning to `COC(=O)C/C=C\[C@@H](C)[C@@H](/C=N\O[C@@H](C)c1cn([C@H]2COC[C@H]2O)nn1)NS(=O)(=O)c1ccc(C)cc1`, in assay [1], the Potency is 3.98 µM (active). The activity change, positive = activation in assay [2] is -71.6% [at 11.4 µM].

Take `FC(F)(F)c1ccc(CN2C[C@@H]3C(c4ccc(Cl)nc4)C4(c5cccnc5)CC3(C4)[C@H]2c2ccccc2)cc1` (stereo not given in full): in assay [1], the Potency was 15.8 µM (active). In addition, in assay [2], the Potency result is “inactive”.

Consider `CCC1=C(OC(=O)N(CC)CC)N2C(=O)OC(=NCC(=O)OC)[C@]2(C)[C@H]2C1=CC[C@H]1C(=O)N(C)C(=O)[C@H]12`, for which the Potency in assay [1] is 12.6 µM (active). Moreover, in assay [2], the Potency result is “inactive”.

Consider `COC(=O)c1cccc(C23CC4(C2)[C@H](CN(C)[C@@H]4c2ccccc2)C3c2ccc(C(F)(F)F)cc2)c1` (stereo not given in full), for which the Potency in assay [1] was 12.6 µM (active). For the same compound, the Potency entry in assay [2] is “inactive”.

As for `COC(=O)[C@@H]1C[C@H]2CC[C@H](O)C[C@H]2N1Cc1ccc(C(C)(C)C)cc1`, the Potency in assay [1] is 5.01 µM (active). Also, the Potency entry in assay [2] is “inactive”.

As to `CCC1=C(OC(=O)N(CC)CC)N2C(=O)OC(=NCCc3c[nH]c4ccccc34)[C@]2(C)[C@H]2C1=CC[C@H]1C(=O)N(C)C(=O)[C@H]12`, in assay [1], the Potency is 1.26 µM (active). The Potency entry in assay [2] was “inactive”.
